Screening results (PubChem)
Mot1-301 SUMO: blocks SUMOylation pathway, rescuing yeast Mot1-301 growth | S. cerevisiae Mot1-301 growth rescue, ATP luminescence, 38.5C; percent above DMSO median, 100 means doubled | growth rescue, % at 18.8 µM | 1% of 320,000 active;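 active = every valid replicate shows activation above 250% relative to neutral control wells; inactive = the rest, any valid replicate at or below 250%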;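 also: OY570 slx delta 5 strain wells were the positive control but not used for scaling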
PfHsp90 set2: reduces growth (ATP signal) of yeast expressing P. falciparum Hsp90; S. cerevisiae expressing PfHsp90, BacTiter-Glo ATP, 48 h; yeast lacking PDR1 and PDR3 efflux regulators; inhibition, % at 9.4 µM; 0.32% of 310,000 active; AID 504621;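 active = every replicate shows inhibition above about 80%, whatever the replicate mean, limit read from the data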;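 also: 0% = DMSO neutral controls and 100% = 20 µM radicicol positive controls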
tim10-1 inh: inhibits growth of tim10-1 mutant yeast. S. cerevisiae tim10-1 ts strain growth, BacTiter-Glo, 24 h. inhibition, % at 20 µM. 2.2% of 330,000 active;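 active = inhibition of at least 40%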;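 also: mutant grown at 25 °C; 0% = DMSO wells with yeast and 100% = wells holding no yeast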
TIM10 inh: inhibits growth of TIM10 yeast strain; S. cerevisiae TIM10 strain growth, BacTiter-Glo luminescence, 24 h; inhibition, % at 10 µM; 1.4% of 330,000 active;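 active = inhibition of 40% or more at the single tested concentration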;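 also: wild-type TIM10 isogenic control strain grown at permissive 25 °C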
tim23-1 inh: inhibits growth of tim23-1 mutant yeast. S. cerevisiae tim23-1 growth, BacTiter-Glo luminescence, 24 h. inhibition, % at 20 µM. 1.3% of 330,000 active;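 active = growth inhibition of the mutant yeast at or above 50%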;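 also: temperature-sensitive mutant grown at 25 °C; plate controls were DMSO-treated mutant yeast for no effect and medium wells lacking yeast for full effect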
tim10-1 conf: confirmation of tim10-1 mutant yeast growth inhibitors. shares compounds with tim10-1 inh. 56% of 7,400 active. S. cerevisiae tim10-1 ts strain growth, BacTiter-Glo, 24 h. inhibition, % at 20 µM. AID 463213;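 active = inhibition of yeast growth at or above a set limit in either of two repeat tests at 20 µM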;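 also: tim10-1 mutant grown at permissive 25 °C to find synthetic lethal compounds; 0% = DMSO yeast wells and 100% = medium wells without yeast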
An asterisk follows results filed as active; i = inactive; / = no result shown. Most compounds without a hit are left out; they make up all but 4.4% or so of the library.

SMILES | Mot1-301 SUMO | PfHsp90 set2 | tim10-1 inh | TIM10 inh | tim23-1 inh | tim10-1 conf
N#Cc1c(N)nc(SCC(=O)C23CC4CC(CC(C4)C2)C3)c(C#N)c1-c1ccc(Cl)cc1 | 3 | -22 | 45* | 25 | 37 | 43*
Cc1cccc2cc3c(N)c(C(=O)N4CCOCC4)sc3nc12 | -18 | 68 | 42* | 16 | 36 | 34*
COC(=O)c1ccc(OC(=O)CS(=O)c2ccccc2[N+](=O)[O-])cc1 (centres undefined) | 2 | -13 | 55* | 28 | 36 | 36*
O=C(/C(N=Nc1cccc(C(F)(F)F)c1)=C(/O)c1cccs1)C(F)(F)F | 5 | -6 | 40* | 0 | 41 | 31*
Cc1c(NC(=O)Nc2ccc(Cl)cc2)c(=O)n(-c2ccccc2)n1C | -9 | 13 | -6 | -1 | 17 | /
CCOc1ccccc1OCCC(=O)N1CCN(S(=O)(=O)c2ccccc2[N+](=O)[O-])CC1 | 1 | 6 | 12 | 3 | 22 | /
Cc1ccc(S(=O)(=O)/N=C(\N)Nc2nc(C)c3ccccc3n2)cc1 | 1 | 7 | 45* | 7 | 31 | 10
Fc1cccc(NC(=S)NCc2ccccc2Cl)c1 | 6 | -23 | 50* | 29 | 38 | 44*
CCN(CC)CCSc1nnc2c3ccccc3n(Cc3ccccc3)c2n1 | i | 0 | 16 | -1 | 19 | /
Cc1cccc(NC(=S)/N=C(\N)Nc2nc(C)c3ccccc3n2)c1 | -1 | -4 | 44* | 33 | 35 | 27
COc1cccc(Oc2cn[nH]c2-c2ccc(OCC(=O)NN)cc2O)c1 | -11 | -3 | 30 | -8 | 22 | /
O=C(Nc1ccc(N2CCOCC2)c(Cl)c1)c1c(F)c(F)c(F)c(F)c1F | / | -40 | 50* | 32 | 24 | 40*
Cc1cc(C(=O)N2CCCC(N3CCN(c4cccc(C(F)(F)F)c4)CC3)C2)no1 (centres undefined) | 3 | 3 | 20 | 7 | 25 | /
CN1CCN(C(=S)Nc2cccc(S(=O)(=O)N(C)C)c2)CC1 | 30 | -28 | -4 | -7 | 11 | /
O=C(COC(=O)CNC(=O)c1ccccc1)NCCCc1ccccc1 | 3 | 7 | 1 | -9 | -1 | /
Cc1cccc(N(C(=O)c2csnn2)C(C(=O)NC2CCCCC2)c2ccccn2)c1C (centres undefined) | -6 | 13 | 14 | -7 | 20 | /
CCC(=O)Nc1ccc(C2C(=O)c3ccccc3C2=O)cc1 | 12 | 30 | 42* | 18 | 30 | 22
Cc1nn(-c2ccc(C(=O)NCC(c3ccco3)N3CCCC3)cc2)c(C)c1Cl (centres undefined) | -5 | -3 | -13 | -4 | 8 | /
Cc1cc(N2CCCCC2)nc(SCC(=O)c2ccccc2)n1 | 56 | / | 47* | 15 | 35 | 33*
COc1ccc(-c2noc(N3CCC(C(=O)Nc4ccc(F)cc4)CC3)n2)cc1 | 4 | 7 | 14 | -3 | 4 | /
N#C/C(C(=O)N1CCCCC1)=C1/N=C(NC(=O)c2ccc(F)cc2)c2ccccc21 | 0 | -15 | 44* | 15 | 29 | -3
Oc1[nH]c2ccccc2c1N=Nc1nc(Nc2ccccc2)nc(N2CCOCC2)n1 | -5 | -38 | 18 | 11 | 13 | /
O=C(CCNC(=O)c1ccco1)Nc1nc(-c2ccccc2)cs1 | -15 | / | 6 | 2 | 18 | /
O=C(Nc1cc(S(=O)(=O)N2CCOCC2)ccc1OCC(F)(F)F)C1=COCCO1 | 9 | 19 | 17 | -2 | 5 | /
C=CCNC(=O)/C(C#N)=C/c1ccccc1OCc1ccc(C(=O)OC)cc1 | 11 | 15 | 45* | 31 | 45 | 27
O=C(NCC1COCCO1)c1cc(COc2ccc(F)cc2F)on1 (centres undefined) | -4 | 23 | 8 | 1 | 5 | /
CCCOc1ccc(N2C(=O)CC(N3CCC(O)(c4cccc(C(F)(F)F)c4)CC3)C2=O)cc1 (centres undefined) | 47 | 3 | 56* | 26 | 48 | 47*
CC(C)(C)C1CCc2c(C(=O)N/N=C/c3cccs3)csc2C1 (centres undefined) | 14 | 3 | 47* | 33 | 37 | 32*
CCOCCOC(=O)c1cccc2c1-c1ccccc1C2=O | -8 | 13 | 15 | 11 | 15 | /
